# Source: PubChem BioAssay
# Shown are actives, neighbours in structure and some others; about 0.52% of the full set was active somewhere.
# N370S GC mod: inhibitors or activators of N370S glucocerebrosidase for Gaucher disease; N370S GC spleen homogenate, 4MU-glucoside fluorescence; Potency, µM (doses to about 59.4 µM), for the others: top-dose activity change, negative = inhibition, hits mostly inhibitors; actives 0.092% (n = 330,000); AID 2101;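 also: 0% = full enzyme activity and -100% = no enzyme basal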
# Luc counter: counter-screen: inhibitors of Kinase-Glo firefly luciferase | Kinase-Glo luciferase, ATP luminescence, 8 min | Potency, µM (top dose mostly 38.3 µM), for the others: at the highest dose activity change, negative = inhibition, actives largely listed as inhibitors | actives 0.28% (n = 200,000) | Q27757; also: nearly all actives have a fitted effect of over 60% in size
#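 Kinase-Glo luciferase light output from ATP and luciferin was measured with 10 uM ATP, within the enzyme's linear range. Buffer: 50 mM imidazole pH 7.2, 50 mM KCl, 7 mM MgCl2, 0.01% Tween 20, 0.05% BSA; luminescence read after 8 min at ambient temperature.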
# aGlu spleen mod: lysosomal alpha-glucosidase (human) modulation; actives 0.006% (n = 240,000); human spleen homogenate, 4-MU-alpha-glucoside fluorescence; AID 2112; Potency, µM (doses to about 79.9 µM), inactives show at the top dose activity change, negative = inhibition, most hits filed as inhibitors;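 also: 0% = enzyme with vehicle and -100% = no enzyme basal signal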
#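 Enzyme source: human spleen homogenate, 1 ug/well. Buffer 50 mM citric acid/K phosphate pH 5.0, 0.01% Tween-20. 4-MU-alpha-glucoside 1 mM; 37 C x 40 min; NaOH/glycine stop; fluorescence.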
# GAA glycogen: alters human alpha-glucosidase cleavage of glycogen; actives 0.38% (n = 300,000); Potency, µM (titrated, usually from 76.4 µM), for inactives: top-dose activity change, negative = inhibition, most hits filed as inhibitors; recombinant GAA, glycogen substrate, Amplex Red glucose oxidase fluorescence; AID 2100; P10253;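 also: 0% = full enzyme reaction and -100% = no-enzyme basal signal; the screen sought inhibitors and activators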
#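 Recombinant human enzyme (4 nM); glycogen substrate; 37 C, 40 min, pH 5.0. Readout: coupled glucose oxidase/Amplex Red fluorescence.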
# LMNA splice mod: LMNA splicing modulation. actives 0.01% (n = 200,000). Potency, µM (top dose mostly 46.1 µM), for inactives: at the top dose ratio change, negative = inhibition, most hits filed as inhibitors. HeLa LMNA splicing GFP/RFP minigene ratio, 48 h; active = well fitted inhibition curve with a large enough effect in the signal ratio, with a control signal flat, not every such curve was filed as active; inconclusive = small, poorly fitted or top-dose-only effect, or effect the other way, or a change in a side signal; the % refers to the signal ratio
#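 S3 HeLa cells stably expressing lamin A-EGFP splicing minigene plus DsRed2, 600 cells/well, 48 h compound exposure at 37C. Laser-scanning cytometry; analysed as GFP (500-530 nm)/RFP (575-640 nm) total intensity ratio; 0.5% DMSO vehicle.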
# GAA inhib: inhibitors of human lysosomal alpha-glucosidase. actives 0.005% (n = 200,000). purified human GAA, 4-MU-alpha-glucoside fluorescence. Potency, µM (top dose mostly 76.9 µM), inactives show at the highest dose activity change, negative = inhibition, usual class: inhibitors;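 also: plate controls were uninhibited enzyme wells for no effect and no-enzyme background for full effect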
#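 Human alpha-glucosidase, 4 nM, pre-mixed with test compounds before 400 uM 4-methylumbelliferyl substrate; 20 min room temperature at pH 5.0. Fluorescence read after pH 10 stop; AC50 values from Hill-equation fits.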
# * hit, by the source's call; ? = inconclusive; . = not tested or not shown; ! = a repeat was not active; [ ] = another dose, or the depositor's remark. Unless noted, calls follow the shape of the dose curve; as a rule, active = well fitted curve in the direction sought with a large enough effect; inconclusive = small, poorly fitted or top-dose-only effect, or another doubt; inactive = no such curve, though single readings can be large; an effect the other way counts as inactive or inconclusive. Unless noted, % is scaled to controls: 0 for no effect and ±100 for the full control effect; potency is read from the fitted curve at half-maximal effect.
SMILES,N370S GC mod,Luc counter,aGlu spleen mod,GAA glycogen,LMNA splice mod,GAA inhib
COCCN1C(=O)N[C@@H](c2cccc(C(F)(F)F)c2)C(C(C)=O)=C1C,-4%,-2%,-2%,.,.,.
CC(=O)Nc1ccc(-c2csc(Nc3cccc(C)n3)n2)cc1,1%,-2%,-9%,-2%,.,2%
CN(C)NC(=O)c1ccsc1NC(=O)c1ccc(S(=O)(=O)N(C)C)cc1,-7%,.,-3%,5.6µM*,.,.
C[C@@H]1O[C@@H](Oc2c(-c3cc(O)c(O)c(O)c3)oc3cc(O)cc(O)c3c2=O)[C@H](O)[C@H](O)[C@H]1O,-6%,-2%,-2%,3.2µM*,-3%,-3%[15.4 µM]
O=C(Nc1cccc(Cl)c1)N1Cc2ccccc2Oc2ncccc21,.,.,.,2%[76.3 µM],.,.
Cn1c(N/N=C/c2cc3ccccc3nc2Cl)nc2ccccc21,-1%,6.3µM*,3%,?,?,-13%
N/C(=N\OC(=O)c1ccc(Cl)cc1)c1ccccn1,-2%,6.3µM*,-5%,8%,?,2%
CN(C)c1ccc(/C=C/c2ccc3ccccc3n2)cc1,6%,.,4%,-4%,.,.
Nc1cc(Cl)c(N)c(Cl)c1,-4%,.,-7%,.,.,.
O=C(Nc1ccc(-c2nc3ccccc3[nH]2)cc1)C1CCCO1 (stereo unspecified),-3%,4µM*,-6%,3%,13%,-3%
CCc1ccc(OCc2nc(-c3ccccn3)no2)c(Br)c1,26%,-17%,-7%,-3%,-13%,-10%
CN1CCOc2ccc(S(=O)(=O)N3CCN(S(=O)(=O)c4c(F)cccc4F)CC3)cc21,-10%,.,.,.,.,.
COc1ccc(/C=N/Nc2nonc2N)cc1OC,24%,-7%,3%,16µM*,?,0%
c1ccc(C2=NNC(=NC3CC3)SC2)cc1,2%,4.5µM*,-6%,-15%,12%,0%
Cc1ccc(/C=C/c2nc3ccccc3[nH]2)o1,-4%,13µM*,-1%,-21%,?,8%
Cc1ccc(NNC(=O)c2c(F)cccc2Cl)cc1C,10%,.,-2%,25µM*,.,.
COCCn1c(C)cc(C(=O)CSc2nnc(C)s2)c1C,1%,10µM*,9%,-17%,?,1%
CC(=O)N1CCN(c2ccc(NCc3ccc(F)cc3)cc2)CC1,-5%,-5%,1%,?,1%,-4%[15.4 µM]
Cc1cc(C(=O)NCc2ccccc2C)c2c(C)nn(-c3cccc(F)c3)c2n1,.,.,.,.,8%[46 µM],.
COC(=O)[C@@H](NC(=O)O[C@@H]1C(=O)c2cc(OC)ccc2O[C@H]1c1ccc(OC)c(Br)c1)C(C)C,-5%,-1%,-2%,.,.,.
COc1ccccc1NC(=O)CC(C)n1nc(C)cc1C (stereo unspecified),.,.,.,.,-13%[46 µM],.
CC(C)c1nn2c(=O)cc(COC(=O)c3ccc(NC(=O)COc4ccccc4)cc3)nc2s1,.,.,.,.,-3%[46 µM],.
CCn1c(=Nc2ccc(N3CCOCC3)cc2)ccc2ccccc21,-14%,1%,0%,9%,-7%,-2%
C=CCN=C1NN=C(c2cc(C)n(CCOC)c2C)CS1,-18%,-28%,-3%,0%,0%,-1%
COc1ccc2nc(Nc3ccccc3OC)sc2c1,22%,11µM*,1%,-7%,.,-5%
SMILES,N370S GC mod,Luc counter,aGlu spleen mod,GAA glycogen,LMNA splice mod,GAA inhib
CCOC(=O)C1CCCN(C(=S)Nc2ccc(Nc3ccccc3)cc2)C1 (stereo unspecified),5%,0%,-11%,40µM*,.,-14%
Cc1ccc(CNc2ccc(N3CCOCC3)cc2)cc1,-18%,.,.,6.3µM*,.,.
Nc1cc(Br)c(N)c(Br)c1,-9%,-4%,-3%,32µM*,0%,4%
Cc1cc(N/N=C/c2cccc(Cl)c2)nc(-n2nc(C)cc2C)n1,-10%,.,-7%,-4%,.,.
C#CCOCCOCCOCCNc1nc(N2CCN(C(=O)CCCCCCCCCCNC(=O)[C@@H](CCC(=O)O)n3cc(CCCCCN)nn3)CC2)nc(N2CCN(C(=O)CCCCCCCCCCNC(=O)[C@H](CO)n3cc(CCCCCN)nn3)CC2)n1,-23%,.,.,.,.,.
CS(=O)(=O)Cc1nc2ccccc2oc1=O,4%,0%,2%,5.6µM*,?,-4%
Cc1ccc(CNc2oc(-c3cccs3)nc2C#N)cc1,28%,5%,7%,22µM*,-18%,?
Cc1ccc(N/C=C/C(=O)C(C)(C)C)c(O)c1,4%,1%,-6%,40µM*,?,0%
COc1ccc(NC(=S)N(CCCN2CCOCC2)Cc2cn(C)c3ccccc23)cc1OC,?,3%,-15%,?,?,0%
Fc1ccc(NC(=S)NCc2ccccc2)cc1,-1%,.,.,-11%[76.3 µM],.,.
c1ccc2nc(-c3nc4ccccc4[nH]3)ccc2c1,6%,8.9µM*,-4%,9%,7%,-1%
COc1ccc(N2Nc3n[nH]c(N)c3N2)cc1,-24%,2%,?,25µM*,6%,-11%
Cc1ccc2c(c1)Cc1c(nc(-c3ccc(F)cc3)nc1SCC(=O)N1CCCCC1)O2,.,.,.,8%[76.3 µM],.,.
COc1c(O)cc2c(c1O)[C@@H]1O[C@H](CO)[C@@H](O)[C@H](O)[C@H]1OC2=O,-2%,.,.,-13%,.,.
O=C(NNC(=S)Nc1ccc(Br)cc1)c1ccccc1,-3%,.,.,.,.,.
CN1CCc2c(n(CC(O)CNCc3ccccc3)c3ccccc23)C1=O (stereo unspecified),4%,0%,-6%,?,.,-18%
COc1cc(/C=C2/NC(=O)N(Cc3ccccc3F)C2=O)ccc1O,-3%,.,0%,22µM*,.,-6%
Cc1ccc(Cl)cc1N1CCN(S(=O)(=O)c2ccc3[nH]c(=O)ccc3c2)CC1,-7%,.,.,0%[76.3 µM],.,.
CC(C)(C)c1ccc(-c2nc3cc(NC(=O)c4cccc(Br)c4)ccc3o2)cc1,.,.,.,-2%[76.3 µM],.,.
COc1cc(/C=C2\NC(=S)N(C)C2=O)ccc1O,-19%,1%,10%,10µM*,.,?
CN(C)S(=O)(=O)c1cc(NC(=O)CN2CCN(c3ccc(O)cc3)CC2)ccc1Cl,-7%,4%,.,7.1µM*,9%[9.22 µM],-18%
CCOC(=O)c1c(/N=C/c2ccc(C)cc2O)sc2c1CCN(C)C2,0%,.,0%,2%,.,.
Cc1c(N=Cc2ccncc2)c(=O)n(-c2ccccc2)n1C,-15%,4%,0%,12µM*,-6%,7%
COc1ccc(Cl)cc1NC(=O)Cn1cc(S(=O)(=O)Cc2cccc(Cl)c2)c2ccccc21,.,.,.,8%[76.3 µM],-1%[46 µM],.
Nc1ccc2oc(=O)ccc2c1I,-1%,.,3%,.,.,.
Cc1ccc(C=C2C(=O)c3ccccc3C2=O)s1,.,7.1µM*,-1%,-8%,7%,-11%
